# Results reported in PubChem BioAssay (NCI).
# This is part of a sample that, as a whole, favours compounds with a hit. Of some 83,000 tested, about 20% had one in any assay.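 The endpoint reported here, percent growth, reads 100 for growth as untreated, 0 for no net growth and -100 for all cells dead.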 Unmarked numbers belong to inactive results. The source made the active and inactive calls. Rule for the calls: active = growth percent below 10; inactive = the rest.
# Experiments:
# Test in all cases: NCI-60 one-dose screen, 48 h (100 = growth as untreated, 0 = no growth, -100 = all killed)
# Conditions in all cases: 10 µM
# NCI-H23 lung = system: NCI-H23 lung
# NCI-H226 lung = system: NCI-H226 lung
# NCI-H322M lung = system: NCI-H322M lung
# HOP-62 NSCLC = system: HOP-62 NSCLC
# NCI-H460 lung = system: NCI-H460 lung
# NCI-H522 lung = system: NCI-H522 lung
# A549/ATCC NSCLC = system: A549/ATCC NSCLC
# 786-0 renal = system: 786-0 renal
# COLO 205 colon = system: COLO 205 colon
# DU-145 prostate = system: DU-145 prostate
# K-562 leukemia = system: K-562 leukemia
# MALME-3M melanoma = system: MALME-3M melanoma
# MDA-MB-231 breast = system: MDA-MB-231 breast
# RXF 393 renal = system: RXF 393 renal
# SF-268 CNS = system: SF-268 CNS
# SF-295 CNS = system: SF-295 CNS
# SF-539 CNS = system: SF-539 CNS
# UACC-257 melanoma = system: UACC-257 melanoma
# M14 melanoma = system: M14 melanoma
# HCT-15 colon = system: HCT-15 colon
Compound,growth (NCI-H23 lung) [%],growth (NCI-H226 lung),growth (NCI-H322M lung) [%],growth (HOP-62 NSCLC),growth (NCI-H460 lung),growth (NCI-H522 lung),growth (A549/ATCC NSCLC),growth (786-0 renal),growth (COLO 205 colon),growth (DU-145 prostate),growth (K-562 leukemia),growth (MALME-3M melanoma),growth (MDA-MB-231 breast),growth (RXF 393 renal),growth (SF-268 CNS),growth (SF-295 CNS),growth (SF-539 CNS),growth (UACC-257 melanoma),growth (M14 melanoma),growth (HCT-15 colon)
O=C(O)CCCCSc1ncnc2nc[nH]c12,103,98.6%,90.2,96.7%,109%,84.1%,101%,97.2%,103%,101%,102%,96.2%,113%,105%,98.9%,101%,102%,99.6%,103%,102%
O=C1/C(=C\c2ccc(F)cc2)CN(C(=O)c2ccccc2F)C/C1=C\c1ccc(F)cc1,16.4,-32.9% (active),77.6,-15.5% (active),17.8%,-69.5% (active),12.9%,-51% (active),-42.9% (active),-10.4% (active),-0.921% (active),-55.2% (active),-38.7% (active),-83.2% (active),0.452% (active),-30.7% (active),0.221% (active),-28.2% (active),-48.4% (active),-16.3% (active)
O=C(O)CC(Cl)C(Cl)CC(=O)O (stereo not given),102,119%,93.1,110%,101%,86.3%,94.6%,101%,112%,106%,103%,90.7%,117%,127%,105%,92.7%,99.3%,92.2%,102%,99.2%
COc1ccc(OC)c(NC(=O)c2sc3nc4c(cc3c2N)C(=O)CCC4)c1,78.5,88.6%,75.9,94%,37.4%,60.6%,39%,95.4%,34.1%,113%,61.7%,86.4%,86.9%,85.4%,110%,80.9%,97.3%,93.5%,93.9%,80.6%
COc1ccc(/C=C2/CN(CCC#N)C/C(=C\c3ccc(OC)cc3)C2=O)cc1,31.1,-6.76% (active),76,-38% (active),2.6% (active),-28% (active),-4.55% (active),-14.3% (active),-52.3% (active),5.29% (active),1.95% (active),-44.7% (active),-25.4% (active),-63% (active),0.448% (active),-32.7% (active),9.73% (active),17.4%,0.654% (active),0.438% (active)
CC(C)(C#N)Nc1ccccc1,108,95.8%,124,108%,109%,94.1%,96.9%,101%,109%,118%,102%,104%,100%,101%,113%,77.7%,96.2%,98.5%,107%,99%
CCOC(=O)N/N=C\C(C)=N\NC(=O)OCC,101,119%,89.5,96.3%,102%,89.2%,92.6%,101%,114%,106%,98.7%,84.5%,111%,125%,105%,90.9%,99.9%,92.6%,100%,99.5%
C[C@]12CC[C@@H]3c4ccc(O)cc4C[C@@H](O)[C@H]3[C@@H]1CC[C@@H]2O,110,101%,102,108%,108%,106%,94.6%,105%,119%,110%,105%,102%,107%,110%,109%,112%,96.5%,88.6%,105%,102%
